Molecules are shown by their SMILES. Results filed as inconclusive are left out. Entries that show only a call come without a potency. Calls of active or inactive are those of the source. The call rests on the fitted dose curve; in most records, active means well fitted inhibition curve with a large enough effect; inconclusive means small, poorly fitted or top-dose-only effect; inactive means flat fitted curve, though single readings scatter.

The target of this assay is Aldehyde dehydrogenase, mitochondrial (Homo sapiens) (UniProt P05091). As to the kind of experiment: qHTS for Inhibitors of the Aldehyde Dehydrogenase Family (ALDH2) Primary screen (AID 2061308). Further: nearly all actives have a fitted effect of over 55% in size. Conditions: ALDH2 enzyme inhibition qHTS, 1536-well; series mostly up to 56 µM. On the technique in general: Quantitative high-throughput screening tests each substance at several concentrations.
Take `CCOc1ccc(CCNC(=O)C2(c3ccccc3)CC2)cc1OCC`: the Potency result is “inactive”.
Then `N#CN1CCC(NC(=O)c2cccc(C(F)(F)F)c2)CC1`, with “inactive”; and `Cn1cnc(CCNc2ncnc3ccc(-c4ccc5c(c4)OCO5)cc23)c1`, with “inactive”; and `COc1ccc(Nc2nc(-c3ccncc3)nc3ccccc23)cc1F`, with “inactive”.
Then `O=C1CCc2cc(S(=O)(=O)Nc3cccc(Oc4ccccc4)c3)ccc2N1`, with “inactive”; and `Cc1cc2c(s1)c1cnn(Cc3c(F)ccc(F)c3Cl)c(=O)c1n2C`, with “inactive”.
In the case of `CC(O)C(O)/C=C/C=C/C(=O)O[C@@H]1C=C(C(=O)O)[C@](O)(CO)[C@@]2(C)CCCC(C)(C)[C@H]12` (stereo not given in full), the Potency result was “inactive”.
`C=C1C(=O)O[C@@H]2[C@H]1CC[C@H](C)[C@]1(CCC(=O)O1)C2(C)O` (stereo not given in full): the Potency result is “inactive”.
As for `Cc1nc(NCc2ccccc2)c2nc(-c3ccccc3)n(CC3CCN(C)CC3)c2n1`, the entry is “inactive”; as for `Oc1ccc(COC2CCCC2)c2cccnc12`, “inactive”.
With `Brc1sc2c(c1-c1nc3ccccc3s1)CCNC2`, the Potency result is “inactive”.
As for `Clc1cccc(-c2ccc3ncnc(NCc4cccnc4)c3c2)c1`, the entry is “inactive”; as for `N#CN1CCC(NC(=O)c2ccc(F)cc2)CC1`, “inactive”; as for `COc1cccc(C2C(C#N)=C(NC(=O)NCc3ccccc3)Oc3ccc4ccccc4c32)c1` (stereo not given), “inactive”.
As for `COc1cc(O)c(C(CC(=O)N2CCOCC2)c2ccc3c(c2)OCO3)c(OC)c1` (stereo not given), the entry is “inactive”.
As for `CC(C)(C)OC(=O)n1c2ccsc2c2cnn(Cc3ccccc3F)c(=O)c21`, the entry is “inactive”.
Consider `Cc1ccc(S(=O)(=O)Nc2cc([N+](=O)[O-])ccc2C(=O)Nc2nc(-c3ccccc3)cs2)cc1`, for which the Potency result is “inactive”.
As for `COc1ccc(-c2csc(N3CCC(C(N)=O)CC3)n2)cc1OC`, the entry is “inactive”.
Then `COc1cccc(CNc2ccc(S(=O)(=O)Nc3ccc(N4CCNCC4)cc3)cc2)c1O`, with “inactive”; and `C/C=C1\[C@H](O[C@@H]2O[C@H](CO)[C@@H](O)[C@H](O)[C@H]2O)OC=C2C(=O)OCCc3ccc(O)c(c3)Oc3ccc(cc3)CCOC(=O)C[C@H]21`, with “inactive”.
As for `CN(Cc1cncn1C)c1ncnc2ccc(-c3ccc4c(c3)OCO4)cc12`, the entry is “inactive”.
As to `O=C(Nc1ccc(S(=O)(=O)Nc2nccs2)cc1)c1ccnc2ccccc12`, the Potency entry was “inactive”.
Then `CCCCNc1nc(C)nc2c1nc(-c1ccccc1)n2C1CCN(Cc2ccccc2)C1` (stereo not given), with “inactive”; and `CCCn1c(C)nc2c(NC3CCCCC3)nc(C)nc21`, with “inactive”; and `Cc1cc(NS(=O)(=O)c2ccc(N(C)C(=O)Cc3ccc(Cl)c(Cl)c3)cc2)no1`, with “inactive”.
Then `COc1cc(OC)cc(-c2nnc3n2N=C(c2c(OC)cccc2OC)CS3)c1`, with “inactive”; and `CC(O)c1ccc(-c2ccc3ncnc(NCCc4cnc[nH]4)c3c2)o1` (stereo not given), with “inactive”.
As for `Cc1cc(C)nc(NC(=S)N2CCN(c3cccc(C#N)c3)CC2)c1`, the entry is “inactive”; as for `COc1cc(OC)cc(C2=Nn3c(nnc3-c3ccccc3O)SC2)c1`, “inactive”; as for `CC(=O)c1ccc(-c2csc3ncnc(Sc4nnnn4C)c23)cc1`, “inactive”.
In the case of `CC(C)[C@@H](C)/C=C/[C@@H](C)[C@H]1CC[C@H]2C3=CC=C4C[C@@H](O)CC[C@]4(C)C3=CC[C@]12C`, the Potency entry is “inactive”.
Then `CCc1cccc(CC)c1NC(=O)c1nn(C)c2c1CCc1cnc(Nc3ccc(C(=O)NC4CCN(C)CC4)cc3OC(F)(F)F)nc1-2`, with “inactive”.
As for `Cc1nnc(-c2cnn(C)c2N)n1CCCc1cccnc1`, the entry is “inactive”; as for `Cc1ccc(OCCn2c(CCNC(=O)c3ccc4cc[nH]c4c3)nc3ccccc32)cc1`, “inactive”.
As for `COc1ccc2oc(NC3=NC(c4[nH]ncc4Cl)C4=C(CCCC4=O)N3)nc2c1` (stereo not given), the entry is “inactive”.
For `COc1cccc(-n2cnc3cc(C(=O)N4CCCCC4)ccc32)c1`, the Potency result was “inactive”.
As for `CCCn1c(-c2ccc(F)cc2)nc2c(NCCN(C(C)C)C(C)C)nc(C)nc21`, the entry is “inactive”.
Take `O=S(=O)(Cc1ccc(Cl)c(Cl)c1)Nc1nnc(-c2ccncc2)s1`: the Potency entry is “inactive”.
Then `Cc1cc(C)n2ncc(C(=O)NCC(C)C)c2n1`, with “inactive”.
Then `CCCn1c(-c2ccc(F)cc2)nc2c(NC3CCN(Cc4ccccc4)CC3)nc(C)nc21`, with “inactive”.

(Values after PubChem BioAssay (NCATS).)
